Assay outcomes: PubChem, several laboratories
Calb FLC: C. albicans growth modulation with fluconazole; hit rate 0.57% among 300,000; growth inhibition, % (concentration not given with the values); C. albicans CaCi-2 (fluconazole-resistant clinical isolate) + fluconazole, Alamar Blue growth, 48 h; AID 1979;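 active means growth inhibition above about 58% in most replicates, limit read from the data, passing the limit was not always enough; inconclusive means exactly half the replicates above a set limit; inactive means most replicates below a set limit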;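 further: all wells also contain fluconazole at 8 µg/ml as a sub-toxic cotreatment; 0% = median of DMSO wells and 100% = median of geldanamycin control wells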
PHOSPHO1 inh: inhibitors of human PHOSPHO1 phosphatase; Q8TCT1; recombinant PHOSPHO1, absorbance phosphatase assay; inhibition, % at 13.3 µM; hit rate 1.1% among 290,000; AID 1565; in the data active means inhibition above about 60%
Target sequence (Q8TCT1 whole entry, looked up): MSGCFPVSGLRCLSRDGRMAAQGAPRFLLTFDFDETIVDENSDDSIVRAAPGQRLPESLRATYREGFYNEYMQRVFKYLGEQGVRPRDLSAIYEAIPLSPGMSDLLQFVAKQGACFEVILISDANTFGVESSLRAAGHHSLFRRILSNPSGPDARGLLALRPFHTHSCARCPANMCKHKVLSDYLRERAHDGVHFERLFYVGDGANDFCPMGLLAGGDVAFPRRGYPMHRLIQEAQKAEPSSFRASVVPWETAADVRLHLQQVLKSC
H9c2 protect: myocardial damage modulation in H9c2 cells; H9c2 cardiomyocytes, H2O2 injury protection, ATPLite, 2 h; protection from H2O2 cell death, % at 20 µM; hit rate 0.63% among 360,000;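 active means compounds giving at least 50% protection of heart cells from peroxide-induced death in the single-dose screen, raw or plate-pattern-corrected value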;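 further: 0% = DMSO wells with peroxide and 100% = DMSO wells without peroxide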
Cl transport mod: modulators of human KCC2 chloride dependent transport. hit rate 2.2% among 190,000. B-score of Tl+ flux slope (higher = more flux/activation; lower = inhibition) at 10 µM. Q9H2X9. KCC2 cells, thallium flux FluoZin-2 fluorescence;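 active means thallium flux slope and its plate-corrected score both differing from the plate sample mean at a set confidence after two filtering rounds, in either direction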;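 further: slope of fluorescence scaled to starting intensity during 10 to 20 s after thallium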
Efflux pump inh: blocks antifungal efflux pumps in multiplex yeast assay; S. cerevisiae Candida pump triplex, Nile Red efflux; inhibition, % at 10 µM; hit rate 0.44% among 330,000;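 active means plate passing quality check with inhibition over a set limit, or well fluorescence over plate mean plus 4 SD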;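 further: Nile Red retained in pooled yeast measured as flow cytometry median fluorescence; 0% = buffer negative control and 100% = Enniatin B positive control; higher means more Nile Red kept so more efflux inhibition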
The depositor's hits bear a star; ? = inconclusive; · = no result given. Shown are actives, neighbours in structure and some others; about 3.3% of the full set was active somewhere.

SMILES | Calb FLC | PHOSPHO1 inh | H9c2 protect | Cl transport mod | Efflux pump inh
O=C(NNC(=O)C1[C@H]2CCCC[C@@H]12)Nc1cccc2ccccc12 (some centres undefined) | 3 | 15 | 4 | -1.3 | 0
COc1cc(NC(=O)c2cc3c(C)nc4ccccc4c3o2)cc(OC)c1OC | -2 | 7 | 66* | · | 0
COc1ccc(C2CC(=O)c3sc(N)nc3C2)cc1 (centres undefined) | 14 | 15 | -2 | · | 0
CCOC(=O)CSc1nc2ccc(N3CCOCC3)cc2c(=O)n1Cc1ccccc1 | 30 | 60* | 4 | 0.94 | 0
CCOC(=O)CN1CC23C=CC(O2)C(C(=O)Nc2cc(OC)ccc2OC)C3C1=O (centres undefined) | 4 | -22 | 5 | 0.032 | 0.9*
CC(=O)Oc1ccc(C(=O)OCC(=O)c2c(N)n(C)c(=O)n(C)c2=O)cc1OC(C)=O | -5 | -10 | 65* | 0.023 | 0
CC1CCCCC1NC(=O)Cn1cccc1C(=O)c1ccccc1 (centres undefined) | -4 | 70* | 1 | · | 0
Cc1ccc(NC(=O)CSC(N)=O)cc1Cl | -27 | -9 | 13 | -3.5* | 0
CSc1ccc(S(=O)(=O)NCC(=O)OCC(=O)N(C)C2CCCCC2)cc1[N+](=O)[O-] | -1 | · | -11 | · | 0
CN(CCC(=O)Nc1ccc(Cl)cc1)Cc1ccccc1 | 4 | 14 | 6 | · | 0
CC1(C)CC(=O)C2=C(C1)N(CCN1CCOCC1)C1=C(C(=O)CC(C)(C)C1)C2c1ccc(Cl)cc1 | 3 | 43 | 52* | -0.83 | 0
COc1cc2c(cc1O)CCN(C(=O)CSc1nncn1C)[C@@H]2C | · | · | 7 | · | 0
COc1ccc(-c2cnc(SCC(=O)Nc3ccc4c(c3)OCO4)n2Cc2ccco2)cc1 | -16 | 102* | -19 | 0.22 | ·
CCc1ccccc1NC(=O)c1ccc2c(O)c(S(=O)(=O)c3ccc(OC)cc3)c(=O)[nH]c2c1 | 2 | 58 | -7 | · | 0
O=C(NC(=S)Nc1ccc(N2CCOCC2)c(Cl)c1)c1cncc(Br)c1 | 9 | -4 | 2 | 11* | 0
Cc1ccc(NS(=O)(=O)c2cc(C(=O)Nc3cccnc3)ccc2C)cc1 | 20 | 23 | 1 | · | 0
O=C(NC(=S)Nc1cccc(NC(=O)c2ccccc2Cl)c1)c1cccs1 | 63 | 6 | -4 | 0.93 | -7
Cc1onc(-c2ccccc2Cl)c1C(=O)Nc1sc2c(c1C#N)CCC2 | 77* | 21 | -6 | -1.4 | 0
Cc1ccc(S(=O)(=O)N(C)c2ccc(C(=O)NCc3ccccn3)cc2)cc1 | 7 | 37 | -9 | -0.0081 | 0
CCCN(CCC)Cc1cc(=O)oc2cc3c(cc12)CCC3 | 11 | -1 | -8 | -0.9 | 0
CC(C)=NNc1cnnc2ccc([N+](=O)[O-])cc12 | · | · | 56* | · | ·
Cc1n[nH]c(C)c1CCNCc1ccc(OCC(O)CN2CCCCC2)cc1 (centres undefined) | 71* | 35 | 0 | · | 0
Cc1ccc(NC(=O)C[n+]2cc(-c3ccccc3)n3c2CCC3)cc1 | 2 | -4 | 3 | -0.3 | 0
Oc1ccc(Br)cc1-c1cc(-c2ccccc2)n[nH]1 | 8 | 17 | -18 | 0.18 | 0
O=[N+]([O-])c1cc(CN2CCN(c3ccccc3)CC2)c(O)c2ncccc12 | 100* | 30 | 24 | 0.62 | 0
SMILES | Calb FLC | PHOSPHO1 inh | H9c2 protect | Cl transport mod | Efflux pump inh
Cc1ccnc(NC(c2ccsc2)c2ccc3ccc(C)nc3c2O)c1 (centres undefined) | -6 | -95 | 54* | 2.5 | 0
O=C(CN1CCN(S(=O)(=O)c2ccc(Br)cc2)CC1)N/N=C/c1ccncc1 | -3 | 4 | 2 | -0.63 | 0
O=C1CCCN1C(=O)CSc1nnnn1-c1ccccc1 | · | · | -1 | · | 0
Cc1ccc(CC(=O)Nc2ncc([N+](=O)[O-])s2)cc1 | 82* | 32 | -26 | -0.66 | 0
Fc1ccc(NC(=S)NCc2ccccc2)cc1 | -2 | -13 | -3 | · | 0
COc1ccc(-n2nc(C(=O)NCC(=O)NCCC3=CCCCC3)c3ccccc3c2=O)c(OC)c1 | 97* | -18 | -3 | · | -1
CCOc1ccc(CC(=O)Nc2sc(Cc3ccccc3)cc2C(N)=O)cc1OCC | 7 | 97* | -2 | -0.46 | 0
COCCN1Cc2cccc(C(=O)Nc3cccc(-c4nc5ccccc5[nH]4)c3)c2C1=O | 12 | 18 | 54* | -1.9 | 0
O=C1Nc2cnc(Cl)nc2Nc2ccccc21 | · | · | 56* | · | ·
COCCn1cnnc1SCC(=O)Nc1ccc(N2CCCCC2)cc1 | · | · | 7 | · | 0
CC1(C)CC(=O)C/C(=N\NC(=S)NCc2ccccc2)C1 | 12 | 48 | 2 | 0.46 | 0
O=C(CCc1nc2ccccc2c(=O)[nH]1)OCc1ccccc1F | -2 | 2 | 25 | -0.99 | 0
CC1CC2CCCC(O)=C2C(=O)O1 (centres undefined) | · | · | -2 | · | ·
C=CCn1c(SCC(=O)N(C)C2CCS(=O)(=O)C2)nnc1-c1ccccc1 (centres undefined) | -2 | · | 1 | · | 0
Cc1nn(-c2ccccc2)c2nc(C(F)F)cc(C(F)F)c12 | · | · | -9 | · | 0
Cc1nc(SCC(=O)NCc2ccc(F)cc2)c2c(=O)n(C)c(=O)n(C)c2n1 | -7 | 14 | 53* | · | 0
CCOC(=O)c1ccccc1OCc1cc(/C=N/NC(=O)c2cccnc2)ccc1OC | 1 | 24 | 55* | -1.3 | 0
C/C(=N\Nc1ccc(Cl)cc1)c1c(O)cc(C)oc1=O | 125* | -82 | -3 | -0.0081 | 0
Clc1ccc2c(c1)C(c1cccs1)=NNC(c1cccnc1)=N2 | 90* | 34 | 10 | · | 0
Cc1cccn2c(=S)[nH]nc12 | · | · | -1 | · | ·
O=C(OCc1cc(=O)n2ccsc2n1)c1ccc(O)cc1O | · | · | 64* | · | 0
O=[N+]([O-])c1nn(-c2ccc(Cl)cc2)n(O)c1=NCc1cccnc1 | 88* | -33 | -4 | 1.1 | 0
CCC(=O)NCCc1nc2cc(NC(=O)c3cccc([N+](=O)[O-])c3)ccc2n1C | 18 | -8 | 10 | · | 1
CC1CCCCN1C(=S)NCCc1ccccc1 (centres undefined) | 6 | 88* | 2 | 0.93 | 0
O=C(C1CCC(=O)N(C2CCCC2)C1)N1CCN(Cc2cccc(F)c2)CC1 (centres undefined) | 5 | 75* | 0 | · | 0
SMILES | Calb FLC | PHOSPHO1 inh | H9c2 protect | Cl transport mod | Efflux pump inh
CCOC(=O)CCCNC(=O)CN1CCC(c2nc3ccccc3s2)CC1 | -3 | 37 | 2 | · | 0
COc1ccc(-c2noc(CNC(=O)c3ccc4c(c3)OCO4)n2)cc1OC | 7 | 22 | -3 | · | 0
Cc1ccccc1-n1c(=O)c2ccccc2n(CC(=O)NCc2ccco2)c1=O | ? | 18 | -3 | -2.1 | 0
Cc1ccc(OCC(=O)NCCCNC(=O)c2cccnc2)cc1 | 2 | 17 | -4 | · | 0
CC(C)(C)OC(=O)N1CCc2onc(-c3ccccc3F)c2C1=O | · | · | 6 | · | ·
CC(/C=C/c1ccccc1)=N/NC(=O)c1cc([N+](=O)[O-])cc([N+](=O)[O-])c1 | · | 2 | 65* | 3.3 | 0
COc1cccc(/C=C2\SC(=S)N(CCCC(=O)Nc3cccc(C(=O)O)c3)C2=O)c1 | · | · | 5 | · | ·
CCOc1cccc(/C=N/NC(=S)Nc2cc(S(=O)(=O)N3CCOCC3)ccc2N2CCOCC2)c1O | -6 | 2 | 54* | -0.015 | 1
